NS1 function inh = qHTS Assay for Inhibitors of Influenza NS1 Protein Function; 270,000 compounds, 0.4% hits; Potency, µM (top dose mostly 46.1 µM); calls by dose curve; further: actives are rising curves; nearly all actives have a fitted effect of over 50% in size
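Recovery from NS1-induced slow growth read by OD600 in budding yeast switched to galactose assay medium (pH 6.0, -URA) at 1:100 dilution. Compound 23 nl per well; the matching strain lacking NS1 serves as control.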
Shiga toxin inh = A qHTS for Small Molecule Inhibitors of Shiga Toxin. Vero cells, Shiga toxin protein synthesis inhibition reporter. inhibition, % at 38.7 µM. 290,000 compounds, 9.2% hits. AID 2315, 2010; in the data active means inhibition mostly above about 28%, no sharp cut-off; inactive means mostly below about 43%
Cycloheximide cs = Cycloheximide Counterscreen for Small Molecule Inhibitors of Shiga Toxin; cell reporter, cycloheximide protein synthesis inhibition counterscreen; max response, %; 300,000 compounds, 12% hits; in the data active means max response mostly above about 13%, no sharp cut-off; inactive means mostly below about 14%; further: read at 38.3 µM for the half of the compounds with a filed dose
LmPK inhibitor = qHTS Assay for Inhibitors of Leishmania Mexicana Pyruvate Kinase (LmPK); Q27686; purified LmPK, Kinase-Glo ATP luminescence, 1 h; Potency, µM (titrated, usually from 57.5 µM), hits mostly inhibitors; 290,000 compounds, 0.37% hits; AID 1721, 2009
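0.1 nM LmPK, 0.5 mM PEP, 0.1 mM ADP; 50 mM imidazole pH 7.2, 7 mM MgCl2, 50 mM KCl; 1 h RT. Kinase-Glo luminescence readout, normalized to no-enzyme (full inhibition) and uninhibited wells.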
Giardia FBPA inh = qHTS Assay for Inhibitors of Fructose-1,6-bisphosphate Aldolase from Giardia Lamblia; A8B2U2; purified Giardia FBPA; Potency, µM (highest dose often 59.6 µM), hits mostly inhibitors; 290,000 compounds, 0.71% hits; further: nearly all actives have a fitted effect of over 55% in size
Target sequence (A8B2U2 whole entry, looked up): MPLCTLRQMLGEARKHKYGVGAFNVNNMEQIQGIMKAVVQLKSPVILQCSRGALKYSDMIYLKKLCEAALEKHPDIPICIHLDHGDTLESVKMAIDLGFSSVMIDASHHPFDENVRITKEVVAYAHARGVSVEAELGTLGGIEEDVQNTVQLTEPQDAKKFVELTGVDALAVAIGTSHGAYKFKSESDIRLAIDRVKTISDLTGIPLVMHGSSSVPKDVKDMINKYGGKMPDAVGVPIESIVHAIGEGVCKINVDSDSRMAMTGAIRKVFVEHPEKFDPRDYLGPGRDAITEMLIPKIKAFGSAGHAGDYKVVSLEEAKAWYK
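40 nM FBPA preincubated 10 min at RT with compound (up to 57.5 uM final), then substrate plus GAPDH/TPI/NAD/arsenate coupling and diaphorase/resazurin added. Fluorescence read after 20 min at RT, 525/598 nm.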
Each line names hits and unclear results; the compound was inactive in the other large screens. Shown are actives, neighbours in structure and some others; about 14% of the full set was active somewhere. Unless noted, the call rests on the fitted dose curve; in most records, active means well fitted curve in the direction sought with a large enough effect; inconclusive means small, poorly fitted or top-dose-only effect, or another doubt; inactive means no such curve, though single readings can be large; an effect the other way counts as inactive or inconclusive.

O=C(CSc1nnc(COc2ccc(Cl)cc2)o1)N1CCCC1	none
CCOc1cc(/C=N/NC(=O)c2ccc(NC(=O)C3CC3)cc2)ccc1O	none (no result: Giardia FBPA inh)
COc1ccc(-c2nc3ccccc3s2)cc1NC(C)=O	Shiga toxin inh 100, Cycloheximide cs 35
O.O.[NH-]C1(C(=O)O)CCCC1.[NH-]C1(C(=O)O)CCCC1.[Ni+2]	none (no result: Shiga toxin inh, Cycloheximide cs, LmPK inhibitor, Giardia FBPA inh)
O=C(Nc1ccc2c(c1)OCO2)Nc1ccccc1F	Shiga toxin inh 109, Cycloheximide cs 57, LmPK inhibitor inconclusive (no result: Giardia FBPA inh)
CN1CCN(C(=O)c2cc3ccccc3oc2=O)CC1	Cycloheximide cs 13
Cc1ncc2c(c1O)COP(=O)(O)OC2	none (no result: NS1 function inh, Shiga toxin inh, Cycloheximide cs, LmPK inhibitor)
Cc1ccc(C(=O)Oc2oc(-c3ccco3)nc2C=Nc2ccccc2)cc1	Shiga toxin inh 89.1, Cycloheximide cs 31.4, LmPK inhibitor inconclusive (no result: Giardia FBPA inh)
CC(NS(=O)(=O)c1ccc2c(c1)CC(=O)N2C)c1ccccc1 (stereo unspecified)	none
O=c1c(-c2cccs2)nc2cnc(N3CCOCC3)nc2n1CCc1ccccc1	none (no result: NS1 function inh, Shiga toxin inh, Cycloheximide cs, LmPK inhibitor)
CN(CC(=O)Nc1ccc(F)cc1)C(=O)CN1C(=O)NC2(CCCc3ccccc32)C1=O (stereo unspecified)	none (no result: Giardia FBPA inh)
O=C(NCCc1ccccc1)c1ccc2nccnc2c1	none
C/C(=N\Nc1cc(N2CCOCC2)ncn1)c1ccc(O)cc1	none (no result: Shiga toxin inh)
CCSc1nncn1/N=C/c1ccc(OC)c(OC)c1	Shiga toxin inh 32, Cycloheximide cs 21
O=C(O)COc1ccc(C(=O)Cc2ccc3c(c2)OCCCO3)c(O)c1	none
Cc1ccc(CC(=O)NCC(O)c2ccccc2)cc1 (stereo unspecified)	none
Cc1ccc(N2CC(C(=O)N3CCC(C(=O)NCCCOC(C)C)CC3)CC2=O)cc1 (stereo unspecified)	none
COc1ccc(C(=O)NN/C(C)=C/C(=O)C(F)(F)C(F)(F)C(F)(F)F)cc1	Shiga toxin inh 44, Cycloheximide cs 22
O=C(c1cc(COc2ccc3ncccc3c2)on1)N1CCCCCC1	Shiga toxin inh 48.6
CCCCCC1OC1C/C=C\C/C=C\C/C=C\CCCC(=O)O (stereo unspecified)	none (no result: NS1 function inh, Shiga toxin inh, Cycloheximide cs, LmPK inhibitor)
O=C(Nc1nccs1)c1ccc(CSc2nnnn2-c2ccccc2)cc1	Cycloheximide cs 44
Cc1cc(C(=O)NCc2ccco2)c2cc(F)ccc2n1	none
COc1ccc(CCNC(=O)c2n[nH]c3ccccc23)cc1	Shiga toxin inh 44.8, Cycloheximide cs 46.6 (no result: NS1 function inh)
C=C(C)C(=O)OCCOC(=O)C(=C)C	none (no result: NS1 function inh, LmPK inhibitor)
CCN1CCN(C(=O)CCc2nnc(CCc3ccc(OC)cc3)o2)[C@@H](C)C1=O	Cycloheximide cs 23 (no result: Giardia FBPA inh)
COC(=O)c1oc2ccc(Br)cc2c1-n1cccc1	none
Cc1ccc(Nc2nc3c(c(=O)[nH]2)CCCC3)cc1	none
Cc1cc(C)cc(NC(=O)c2ccc(NC(=O)c3ccco3)cc2)c1	none
COc1ccc(NC(=O)c2oc3ccccc3c2C)cn1	none (no result: Giardia FBPA inh)
CCc1ccc(/C=C2/SC(=S)N(CCC(=O)NCCCN3CCOCC3)C2=O)cc1	Shiga toxin inh 91, Cycloheximide cs 48
O=C(NNc1nc2cc3c(cc2s1)OCO3)c1ccccc1	Shiga toxin inh 90, Cycloheximide cs 61
COc1ccc(NC(=O)C/C(C)=N/NC(=O)c2cnccn2)cc1	Shiga toxin inh 99, Cycloheximide cs 28
CCOc1ccc(NC(=O)Cn2nc(-c3ccccc3Cl)n(CC)c2=S)cc1	none
O=C(Nc1nc(-c2cc(F)ccc2F)cs1)c1ccccn1	Shiga toxin inh 42, Cycloheximide cs 15 (no result: NS1 function inh)
c1ccc(COc2ccc(OCCCN3CCCC3)cc2)cc1	Shiga toxin inh active, Cycloheximide cs 38
O=C(NCCc1c[nH]c2ccccc12)c1cnc2sccn2c1=O	Shiga toxin inh 84, Cycloheximide cs 34
CNC(=O)/C(C#N)=C/c1c(N2CCCCCC2)nc2c(C)cccn2c1=O	none
COC(=O)c1ccc2nc(NC(=O)COC(=O)CSc3nc(C)cc(C)n3)sc2c1	Shiga toxin inh 65, Cycloheximide cs 31
COc1ccc(/C=C2\OC(=O)c3c(OC)cccc32)cc1OC	Cycloheximide cs 37.7 (no result: Giardia FBPA inh)
O=C(/C=C/c1cccc([N+](=O)[O-])c1)NCc1ccco1	none
O=c1c2ccccc2nnn1Cc1ccc2ccccc2c1	Cycloheximide cs 25
C=CCN(CC=C)C(=O)Nc1ccc2nc(C)sc2c1	none
COc1ccc(-c2nnc(NC(=O)c3ccco3)s2)cc1	Cycloheximide cs 27
O=C(CSc1ccc(-c2ccco2)nn1)c1ccc(F)cc1	Shiga toxin inh active, Cycloheximide cs 29
O=C1c2ccccc2NC(c2cnc3ccccc3n2)N1O (stereo unspecified)	Shiga toxin inh 71, Cycloheximide cs 49, Giardia FBPA inh inconclusive
CCOc1ccc(/C=N/n2c(C)nnc2C)cc1OC	none
O=C(Nc1cccnc1Cl)c1cc(-c2ccc(O)cc2)on1	Shiga toxin inh 72.6, Cycloheximide cs 24.7
COC(=O)c1ccc(-c2nc(-c3ccc(Br)o3)no2)cc1	Cycloheximide cs 21
CCOc1ccc(C(=O)O/N=C(\N)c2ccccn2)cc1OCC	Shiga toxin inh 85, Cycloheximide cs 52 (no result: Giardia FBPA inh)
O=C(Nc1cc2c(cc1Br)OCCCO2)c1cccnc1	Shiga toxin inh 84.0, Cycloheximide cs 38.2
CN(C)c1ccc(/C=C2/C(=N\O)C3CCN2CC3)cc1	Shiga toxin inh 88.6, Cycloheximide cs 41.1
CCC/C=C(\CCC)C(NC(=O)c1cccs1)c1ccc(C(=O)OC)cc1 (stereo unspecified)	none (no result: NS1 function inh, Shiga toxin inh, Cycloheximide cs, LmPK inhibitor)
NNc1nc2c(-c3ccc(F)cc3)nnn2c2ccccc12	Shiga toxin inh 130, Cycloheximide cs 51, Giardia FBPA inh inconclusive (no result: NS1 function inh)
COc1ccc(C(=O)CSc2nnn(-c3cccc(NC(C)=O)c3)n2)cc1	Shiga toxin inh 72.9, Cycloheximide cs 51.6
COC(=O)c1cc(C(=O)Nc2cc(C)ccn2)cc([N+](=O)[O-])c1	Shiga toxin inh 34.9
CC(C)C(NC(=O)c1ccccc1F)C(=O)Nc1ccc2c(c1)OCO2 (stereo unspecified)	none (no result: NS1 function inh)
O=C(O)c1ccccc1NS(=O)(=O)c1ccc2ccccc2c1	NS1 function inh inconclusive, Cycloheximide cs 33.0
O=C(N/N=C/c1ccc2c(c1)OCO2)c1ccn(Cc2ccc(Cl)cc2)n1	none (no result: Giardia FBPA inh)
Cc1c(-c2nc(-c3ccncc3)no2)cccc1[N+](=O)[O-]	none
C=CC[C@@H]1C=C[C@@H](O/N=C2/[C@H]3O[C@@H]3[C@@H](O)[C@H]3[C@H]2CCn2c(=O)n(-c4ccccc4)c(=O)n23)[C@@H](CO)O1	none (no result: NS1 function inh, Shiga toxin inh, Cycloheximide cs, LmPK inhibitor)
C/C(=N\NC(=O)Cc1cccn1C)c1cccs1	none

Source: PubChem (National Center for Advancing Translational Sciences (NCATS))
